Screening data (PubChem BioAssay)
Only some compounds are listed: those with a hit (about 9.4% of all), similar ones and a draw of the others.
ELG1 repair inh: inhibitors of ELG1-dependent DNA repair in HEK293T cells; Potency, µM (highest dose often 46.1 µM), for the others: at the highest dose activity change, negative = inhibition, usual class: inhibitors; actives 2.3% (n = 330,000); HEK293T ELG1-luciferase reporter, luminescence, 16 h; DNA damage induced by 5-fluorouridine; note: % is set by controls: 0 for no effect and ±100 for the full control effect; nearly all actives have a fitted effect of over 55% in size
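In this reporter screen, reduction of luminescence relative to DMSO vehicle indicated activity. Compounds and 5-fluorouridine were added together to 2,000 cells per well, incubated for 16 hr at 37 °C, then developed with ONE-Glo.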
Rab9 prom act: Rab9 promoter activation; actives 2.8% (n = 320,000); AID 485297; Huh7 Rab9 promoter-luciferase reporter, luminescence, 24 h; Potency, µM (titrated, usually from 9.22 µM), inactives show at the top dose activation, negative = inhibition, usual class: activators; note: % of control where 0% means no effect; nearly all actives have a fitted effect of over 60% in size
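Huh7 cells stably carrying a Rab9 promoter-luciferase reporter, 1500 cells per well in OP-MEM I with 10% FBS, treated with compound 24 hours at 37C. Luciferase activity read by luminescence after 10 minutes with Amplite reagent.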
NPC1 prom act: activates the NPC1 promoter; Huh7 NPC1 promoter luciferase reporter, 24 h; actives 2.4% (n = 320,000); Potency, µM (series often up to 9.22 µM), for inactives: at the top dose activation, usual class: activators; note: % of control where 0% means no effect; nearly all actives have a fitted effect of over 60% in size
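Quantitative HTS used a cell-based reporter: Huh7 cells stably bearing the NPC1 promoter upstream of luciferase were treated with compounds for 24 h, and promoter activation was read as luminescence.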
ELG1 genotoxic: induces genotoxicity in HEK293T cells with luciferase-tagged ELG1. Potency, µM (top dose mostly 46 µM), for the others: at the highest dose activity change, positive = activation, actives largely listed as activators. actives 1.3% (n = 330,000). HEK293T ELG1-luciferase reporter, luminescence, 16 h; note: % of control where 0% means no effect; nearly all actives have a fitted effect of over 60% in size
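Screening used a luciferase reporter fused to human ELG1 in HEK293T cells. Luminescence was read on a CCD plate imager after 16 hr exposure and 30 min ONE-Glo incubation.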
FLuc counter: counter-screen for miR-21 project: firefly luciferase inhibitors or activators; P08659; actives 6.9% (n = 360,000); purified FLuc, Km substrates, luminescence inhibition; Potency, µM (titrated, usually from 57.5 µM), inactives show at the top dose activity change, negative = inhibition, actives largely listed as inhibitors;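 note: plate controls were vehicle for no effect and reference inhibitor for full effect; nearly all actives have a fitted effect of over 55% in size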
Target sequence (P08659 whole entry, looked up): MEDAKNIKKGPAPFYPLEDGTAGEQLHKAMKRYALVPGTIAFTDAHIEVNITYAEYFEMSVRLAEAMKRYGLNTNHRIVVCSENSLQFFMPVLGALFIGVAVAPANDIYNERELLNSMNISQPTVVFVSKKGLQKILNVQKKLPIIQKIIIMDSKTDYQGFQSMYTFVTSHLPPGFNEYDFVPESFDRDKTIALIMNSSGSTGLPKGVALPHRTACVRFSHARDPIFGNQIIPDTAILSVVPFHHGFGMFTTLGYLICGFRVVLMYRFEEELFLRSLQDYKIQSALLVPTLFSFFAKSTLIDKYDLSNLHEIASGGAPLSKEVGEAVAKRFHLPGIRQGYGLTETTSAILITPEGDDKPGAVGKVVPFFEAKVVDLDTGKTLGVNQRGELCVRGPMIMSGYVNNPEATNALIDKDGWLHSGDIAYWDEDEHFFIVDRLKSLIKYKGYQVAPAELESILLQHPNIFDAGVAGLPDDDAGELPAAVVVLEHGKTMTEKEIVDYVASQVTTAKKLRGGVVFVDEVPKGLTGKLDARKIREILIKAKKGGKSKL
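Biochemical qHTS of compounds, final roughly 60 µM downward over six points, against 10 nM purified firefly luciferase using Km concentrations of substrates (10 uM D-luciferin, 10 uM ATP) in Tris acetate pH 7.5 buffer; luminescence output.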
SMN2 splice up: increases expression of the SMN2 splice variant; HEK293 SMN2-luciferase splicing reporter, luminescence, 30-36 h; Potency, µM (doses to about 46.1 µM), for inactives: at the top dose activity change, positive = activation, actives largely listed as activators; actives 2.8% (n = 210,000); note: % of control where 0% means no effect; nearly all actives have a fitted effect of over 55% in size
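HEK293 cells carry an SMN2 minigene-luciferase reporter in which exon 7 inclusion puts luciferase in frame. Cells were seeded at 2000 cells/well, attached for 10-12 hours, then exposed to compounds for 30-36 hours at 37C before ONE-Glo luminescence.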
Numbers without * were called inactive; ? = inconclusive; . = not tested or not shown; [ ] = dose if it differs, or a comment. Calls come from the whole dose curve; as a rule, active = well fitted curve in the direction sought with a large enough effect; inconclusive = small, poorly fitted or top-dose-only effect, or another doubt; inactive = no such curve, though single readings can be large; an effect the other way counts as inactive or inconclusive. Potency is the fitted concentration of half-maximal effect.

SMILES	ELG1 repair inh	Rab9 prom act	NPC1 prom act	ELG1 genotoxic	FLuc counter	SMN2 splice up
CCOc1ccc(N(CC(=O)Nc2ccccc2CC)S(=O)(=O)c2c(C)noc2C)cc1	.	.	.	.	-2%	-29%
O=C(OCc1ccc(Br)cc1F)c1cc2ccccc2oc1=O	6%	0%	0%	-1%	-12%	.
O=C(N/N=C/c1ccccn1)c1cccc(NC(=O)c2ccccc2Cl)c1	-2%	15%	3%	9%	17µM*	.
COc1c(Cl)cc(C(=O)Nc2cc(-c3nc4ccccc4[nH]3)ccc2C)cc1Cl	.	.	.	.	?	-40%
COc1ccc(C(=O)Oc2cc(/C=N/NC(N)=S)ccc2OC)cc1	?	-6%	-5%	2%	-13%	9%
Cc1c(Cc2ccccc2)sc(NC(=O)c2ccco2)c1C(N)=O	3%	-4%	4%	8%	7.6µM*	-15%
CCOc1ccc(C(=O)NCC(=O)OCC(=O)Nc2ccccc2OC)cc1	11%	-3%	0%	2%	24µM*	-2%
Cc1ccc(/C=C/C(=O)Nc2cc(C)on2)cc1	?	4µM*	2.5µM*	?	?	?
CCN(CC)CCCN=Cc1c(-c2ccccc2)[nH]n(-c2nc3ccccc3s2)c1=O	?	-2%	7%	9%	?	.
CCn1c(=O)n(CC)c2cc(N3CCCC3)c(NC(=O)c3cccc(Cl)c3)cc21	?	-9%	-6%	-10%	1%	.
COc1cc(Cl)c(C)cc1NC(=O)C1CCCN(c2ncnc3onc(-c4ccc(F)cc4)c23)C1 (stereo not given)	.	.	.	.	2%	.
S=c1nc(-c2nc(=S)[nH]c3c2CCCCCCCCCC3)c2c([nH]1)CCCCCCCCCC2	.	.	.	.	.	-7%[9.22 µM]
O=C(CSc1nc(-c2ccccc2)ns1)N1CCOCC1	?	2.8µM*	2.5µM*	23µM*	?	.
Cc1nn(-c2ccccc2)c(Cl)c1/C=N/NC(N)=O	?	18%	18%	?	?	.
Cc1ccc(Nc2nnc(SCC(=O)NCCN3C(=O)CSC3=O)s2)cc1C	?	26%	?	?	1.7µM*	.
COc1ccc(C2=NN(C(=O)c3cccs3)C(c3ccccc3O)C2)cc1 (stereo not given)	?	3%	-4%	5%	-1%	-19%
COc1cc(OC)c(N(C)C(=O)c2nn(C)c3c2CSc2ccccc2-3)cc1Cl	.	.	.	.	-1%	.
Cc1cccc(Nc2nc(N3CCOCC3)nc(N3CCOCC3)n2)c1	7.3µM*	-7%	-10%	-6%	-4%	.
CC(=O)N1CCN(c2ccc(Nc3ncnc4c3oc3ccccc34)cc2)CC1	?	13%	18%	-10%	24µM*	-43%
CCCC(=O)Nc1ccc(C(=O)n2nnc3ccccc32)cc1	6%	-4%	-4%	0%	-1%	7%
O=C(/C=C/c1cccc(Cl)c1)Nc1ccncc1	?	24%	1%	3%	17µM*	-1%
COc1ccc(NC(=O)c2cc(-c3ccccn3)nc3ccccc23)cc1S(=O)(=O)N(C)C	?	-1%	0%	-6%	-15%	.
Cc1ccc(O)c(N=Nc2nccs2)c1	?	-9%	-1%	23µM*	9.5µM*	.
CN(C)c1ccc(/C=N/N2C(=O)c3ccccc3C2=O)cc1	-1%	10%	0%	7%	0.43µM*	.
Cc1ccc(NC2=CC(=O)C(=O)c3ccccc32)c(C)c1	21µM*	-35%	-14%	-10%	.	.
SMILES	ELG1 repair inh	Rab9 prom act	NPC1 prom act	ELG1 genotoxic	FLuc counter	SMN2 splice up
Cc1ccc(C)c(C(=O)COC(=O)CCCC(=O)Nc2cc(C(F)(F)F)ccc2Cl)c1	23%	0%	-2%	-1%	4.8µM*	-10%
Cc1ccc(-c2nnc(Nc3ccc(Br)cc3)c3ccccc23)cc1S(=O)(=O)NCC1CCCO1 (stereo not given)	.	.	.	.	?	5%
O=c1c2ccccc2nc(/C=C/c2c[nH]c3ccccc23)n1CCO	?	?	?	12%	11µM*	.
O=C(Nc1ccc(Nc2ccccc2)cc1)c1ccc(F)cc1	?	12%	16%	3%	19µM*	.
COc1ccccc1NC(=O)CSc1ccc(-c2ccc(-n3cccn3)cc2)nn1	-8%	13%	13%	0%	1.5µM*	.
CC(=O)COC(=O)CCc1nc2ccccc2[nH]c1=O	5%	2%	1%	-1%	2%	7%
COC(=O)c1ccc(CSc2ncnc3c2nnn3-c2ccc(F)cc2)o1	6%	-9%	3%	3%	8.5µM*	-10%
O=C(NC(=S)Nc1ccc(Br)cn1)c1cncc(Br)c1	9%	-3%	6%	2%	-5%	12%
CN(C)/C=N/c1ncc(C(=O)c2ccc3ccccc3c2)s1	?	?	23%	3%	24µM*	-29%
COc1ccc(NC(=O)Nc2ccc(CC(=O)O)cc2)cc1	18%	4%	-2%	-2%	13µM*	2%
Cc1cc(O)c(C)c2c1CC[C@H]1[C@H](C)C(=O)O[C@H]21	.	.	.	.	.	0%
Cc1ccc(C(=O)NCCC(C)C)cc1NC(=O)c1nsc2ccccc12	.	.	.	.	0%	.
O=C(CCNS(=O)(=O)c1ccccc1)N1CCN(C(c2ccccc2)c2ccccc2)CC1	23µM*	-5%	0%	-12%	2%	.
Cc1csc2nc(COC(=O)c3ccccc3NC(=O)COc3ccccc3F)cc(=O)n12	.	.	.	.	1%	.
CCN(CC)CCCC(C)n1c(-c2ccccc2)nc2c(NCCO)nc(C)nc21 (stereo not given)	.	.	.	.	.	-11%
Cc1[nH]n(-c2ccccc2)c(=O)c1/C=N/NC(=O)c1ccc(O)cc1O	-2%	11%	19%	?	2.1µM*	.
O=C(CN(c1ccc(F)cc1)S(=O)(=O)c1ccc2c(c1)OCCO2)Nc1ccccc1	21µM*	-2%	11%	-6%	0%	-14%
Cc1ccc2nc(-c3ccc(Cl)c(NC(=O)c4ccc5c(c4)OCCO5)c3)oc2c1	.	.	.	.	11µM*	-34%
COc1ccc(OC)c(NC(=O)c2csnn2)c1	.	.	.	.	0%	.
O=C(Cc1ccccc1)Nc1cccc([N+](=O)[O-])c1	5%	-2%	-4%	0%	2%	-23%
COc1ccc(Cl)cc1C(=O)OCC(=O)Nc1sccc1C(N)=O	23µM*	.	.	-1%	.	.
Oc1ccc2cc(SSc3ccc4cc(O)ccc4c3)ccc2c1	.	.	.	.	.	-40%
Cc1ccc(-n2nc(C)c3c2OC(N)=C(C#N)C3c2ccc(C)o2)cc1 (stereo not given)	19%	4%	13%	-2%	?	7%
COc1ccc2cc3c(N)nn(C(=O)c4cccc(F)c4)c3nc2c1	0%	4%	20%	-5%	-6%	.
